Several values for one entry are separate records, joined by “and”; a condition that tells them apart may be missing. Equal entries are not always repeated. Results filed as inconclusive are left out. The source holds several records for some structures; these can differ, active in one and inactive in another. Activity calls are given as the source filed them. Unless noted, calls come from the whole dose curve; as a rule, active = well fitted curve in the direction sought with a large enough effect in the repeat runs; inconclusive = weak or mixed curves; inactive = no such curve, though single readings can be large; an effect the other way counts as inactive or inconclusive.
Columns and labels:
[1] = qHTS RealTime-Glo MT Cell Viability Assay in HepG2 cells - 16 hour (AID 1224885); note: nearly all actives have a fitted effect of over 50% in size
In short: (§1)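 qHTS, HepG2, 600 cells/well, RealTime-Glo (NanoLuc + prosubstrate) added with cells; 5 h preincubation; DMSO compound addition; 37 C; luminescence at 0/8/16/24/32/40 h.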

[2] = qHTS RealTime-Glo MT Cell Viability Assay in HEK293 cells - 24 hour (AID 1224886); note: nearly all actives have a fitted effect of over 50% in size; note: potency is the fitted concentration of half-maximal effect
In short: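 Assay medium contained NanoLuc luciferase plus cell-permeant prosubstrate, added with HEK293 cells at 600 cells/well. After 5 h at 37 C/5% CO2 compounds were added; plates stayed at 37 C for 40 h with serial luminescence reads.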

[3] = qHTS RealTime-Glo MT Cell Viability Assay in HEK293 cells - 8 hour (AID 1224887); note: top concentration of the series differs between compounds; nearly all actives have a fitted effect of over 50% in size
In short: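 HEK293 cells mixed with RealTime-Glo reagents (NanoLuc plus cell-permeant prosubstrate) at 600 cells/well, preincubated 5 h at 37 C/5% CO2, then given 23 nL compound in DMSO. Nonlytic luminescence from viable cells was read at 0, 8, 16, 24, 32 and 40 h.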

[4] = A CellTox Green Cytotoxicity Assay to monitor cytotoxicity in HEK293 cells - 16 hour (AID 1224888); note: nearly all actives have a fitted effect of over 35% in size
In short: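 HEK293 cells premixed with CellTox Green dye were seeded at 600 cells/well and left 5 h at 37 C/5% CO2 before pin transfer of 23 nL compound in DMSO. Fluorescence from dye bound to dead-cell DNA was read during 40 h treatment.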

[5] = qHTS RealTime-Glo MT Cell Viability Assay in HepG2 cells - 0 hour (AID 1224889); note: nearly all actives have a fitted effect of over 50% in size
In short: as §1

[6] = A CellTox Green Cytotoxicity Assay to monitor cytotoxicity in HepG2 cells - 8 hour (AID 1224890); note: nearly all actives have a fitted effect of over 45% in size; note: potency is the fitted concentration of half-maximal effect
In short: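 HepG2 cells were seeded together with the CellTox Green dye at 600 cells/well, left 5 h at 37 C/5% CO2, then given compounds in DMSO. Fluorescence from dye bound to dead-cell DNA was read repeatedly over 40 h of treatment at 37 C.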

[7] = qHTS assay to identify small molecule antagonists of the estrogen receptor alpha (ER-alpha) signaling pathway using the BG1 cell line in the presence of 0.1 nM 17-beta-estradiol - cell viability counter screen (AID 1259241); note: nearly all actives have a fitted effect of over 40% in size
In short: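 Measures cytotoxicity alongside the ER-alpha antagonist readout: VM7Luc4E2 cells, charcoal-stripped serum, 0.1 nM 17beta-estradiol final, 22 hr compound incubation at 37C, CellTiter-Fluor fluorescence.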

[8] = qHTS assay to identify small molecule antagonists of the androgen receptor (AR) signaling pathway using the MDA cell line in the presence of 0.5 nM R1881 - cell viability counter screen (AID 1259242); note: nearly all actives have a fitted effect of over 45% in size
In short: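 MDA-kb2 cells (human breast carcinoma, stably carrying MMTV-luciferase reporter) were exposed to compounds with 0.5 nM R1881 (final) for 16 hr at 37C, 0% CO2; viability then read as live-cell protease fluorescence (CellTiter-Fluor, 30 min) in the same wells.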

[9] = qHTS assay to identify small molecule phospholipidosis (PLD) inducers (AID 1259344; active = well fitted curve in the direction sought with a large enough effect; an effect the other way counts as inactive or inconclusive)
In short: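 Fluorescent phospholipid staining (LipidTOX Red) measured by automated microscopy in fixed HepG2 cells after 24 h treatment; nuclei counterstained with Hoechst 33342; amiodarone as reference inducer.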

[10] = qHTS assay to identify small molecule HDAC inhibitors (AID 1259364); note: nearly all actives have a fitted effect of over 45% in size; note: potency is the fitted concentration of half-maximal effect
In short: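 Wild-type HCT-116 cells were plated overnight, exposed to compounds for 2 h at 37 °C, then given HDAC-Glo class I/II luminogenic reagent for 30 min at room temperature before luminescence was read.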

[11] = qHTS assay to identify small molecule HDAC inhibitors - cell viability counter screen (AID 1259365)
In short: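 Following a 2hr exposure of overnight-plated wild-type HCT-116 cells to DMSO-delivered compounds, CellTiter-Glo was added and luminescence recorded after 30min at room temperature.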

[12] = qHTS assay to identify small molecule agonists of the sonic hedgehog signaling (Shh) pathway - cell viability counter screen (AID 1259366); note: nearly all actives have a fitted effect of over 50% in size
In short: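 After a 4hr attachment at 37C, NIH/3T3 cells bearing an integrated Gli1-driven luciferase reporter were dosed with compounds. Treatment lasted 24hr, with the final hour including CellTiter-Fluor for a fluorescence viability measurement.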

[13] = qHTS assay to identify small molecule agonists of the sonic hedgehog signaling (Shh) pathway (AID 1259368; calls by dose curve; note: series mostly up to about 92 µM; nearly all actives have a fitted effect of over 15% in size)
In short: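 NIH/3T3-derived 3T3Gli1-Luc cells carrying a stably integrated Gli1 response element–firefly luciferase reporter were plated, left 4 hr at 37 C, then given compounds in DMSO for 24 hr. Luminescence was read 30 min after adding luciferase reagent.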

[14] = qHTS assay to identify small molecule antagonists of the sonic hedgehog signaling (Shh) pathway (AID 1259369; calls by dose curve; note: nearly all actives have a fitted effect of over 45% in size; note: potency is the fitted concentration of half-maximal effect)
In short: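 NIH/3T3-derived 3T3Gli1-Luc cells with stably integrated Gli1-Luc reporter were preincubated 4hr at 37 C, then given compounds in DMSO plus Shh conditioned medium and incubated 24hr. Firefly luciferase luminescence read after 30min reagent at room temperature.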

[15] = molecular target: Estrogen receptor beta (Homo sapiens) (UniProt Q92731); assay: qHTS assay to identify small molecule agonists of the estrogen receptor beta (ER-beta) signaling pathway (AID 1259377; active = well fitted activation curve with a large enough effect in the signal ratio in the repeat runs, not every such curve was filed as active; the % refers to the signal ratio)
Sequence of Estrogen receptor beta (Homo sapiens) (Q92731 whole entry, looked up): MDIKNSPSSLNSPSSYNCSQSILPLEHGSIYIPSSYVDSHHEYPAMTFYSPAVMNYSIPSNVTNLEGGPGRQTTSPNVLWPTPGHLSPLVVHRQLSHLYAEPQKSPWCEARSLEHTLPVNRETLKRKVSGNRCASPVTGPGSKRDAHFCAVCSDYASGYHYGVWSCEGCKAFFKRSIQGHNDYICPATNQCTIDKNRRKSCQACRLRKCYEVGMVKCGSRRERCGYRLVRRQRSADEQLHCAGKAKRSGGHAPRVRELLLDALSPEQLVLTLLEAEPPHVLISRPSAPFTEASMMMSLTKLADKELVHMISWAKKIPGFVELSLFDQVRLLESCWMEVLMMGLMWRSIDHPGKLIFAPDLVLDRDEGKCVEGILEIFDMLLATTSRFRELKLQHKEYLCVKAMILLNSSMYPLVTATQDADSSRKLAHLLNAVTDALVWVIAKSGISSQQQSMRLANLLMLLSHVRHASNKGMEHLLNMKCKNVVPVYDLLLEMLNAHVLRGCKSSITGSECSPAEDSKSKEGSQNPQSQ
In short: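 In HEK293T cells bearing a UAS-beta-lactamase reporter under ER-beta control, DMSO-delivered compounds were incubated for 16 hr at 37C. Activity was detected as fluorescence 2 hours after LiveBLAzer B/G FRET substrate addition.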

[16] = qHTS assay to identify small molecule agonists of the androgen receptor (AR) signaling pathway in the presence of an antagonist - cell viability counter screen (AID 1259379); note: series mostly up to about 92 µM; nearly all actives have a fitted effect of over 25% in size
In short: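 MDA-kb2 human breast carcinoma cells (stable MMTV-luciferase, AR/GR responsive) were seeded 3,000 cells/well, pre-incubated 5 hr at 37C without CO2, then given 3.0uM nilutamide and compounds at 15 concentrations for 16 hr. Viability was read by CellTiter-Fluor fluorescence.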

[17] = molecular target: Estrogen receptor (Homo sapiens) (UniProt P03372); assay: qHTS assay to identify small molecule antagonists of the estrogen receptor alpha (ER-alpha) signaling pathway using the BG1 cell line in the presence of 0.1 nM 17-beta-estradiol (AID 1259244); note: nearly all actives have a fitted effect of over 50% in size; note: potency is the fitted concentration of half-maximal effect
Sequence of Estrogen receptor (Homo sapiens) (P03372 whole entry, looked up): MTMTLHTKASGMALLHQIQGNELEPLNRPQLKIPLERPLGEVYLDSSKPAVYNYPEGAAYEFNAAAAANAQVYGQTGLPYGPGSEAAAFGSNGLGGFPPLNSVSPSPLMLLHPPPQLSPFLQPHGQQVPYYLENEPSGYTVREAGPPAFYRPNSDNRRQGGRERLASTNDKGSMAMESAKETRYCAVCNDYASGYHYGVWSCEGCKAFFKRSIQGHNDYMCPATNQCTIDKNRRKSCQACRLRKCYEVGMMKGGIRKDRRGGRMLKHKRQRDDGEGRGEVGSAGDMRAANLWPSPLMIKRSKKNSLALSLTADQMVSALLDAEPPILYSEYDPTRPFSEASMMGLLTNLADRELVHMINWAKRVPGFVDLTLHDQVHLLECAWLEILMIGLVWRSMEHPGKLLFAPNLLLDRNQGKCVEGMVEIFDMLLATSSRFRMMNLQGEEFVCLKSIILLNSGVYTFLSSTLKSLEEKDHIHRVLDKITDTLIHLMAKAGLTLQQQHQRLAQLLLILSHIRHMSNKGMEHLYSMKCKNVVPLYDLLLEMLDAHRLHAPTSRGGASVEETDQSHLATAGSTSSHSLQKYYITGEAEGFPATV
In short: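 VM7Luc4E2 cells (endogenous full-length ER-alpha, stable 4xERE-luciferase) were grown 5 days in phenol red-free medium with charcoal-stripped FBS, then exposed 22 h at 37C to compounds plus 0.1 nM (final) 17beta-estradiol; ONE-Glo luminescence read-out.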

[18] = qHTS assay to identify small molecule antagonists of the sonic hedgehog signaling (Shh) pathway - cell viability counter screen (AID 1259367); note: nearly all actives have a fitted effect of over 55% in size
In short: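 Using CellTiter-Fluor, viability of Gli1-Luc reporter 3T3 cells is read by fluorescence in the wells used for the Shh luciferase assay. Treatment lasts 23 hr with conditioned medium, then reagent 1 hr at 37C.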

[19] = molecular target: Estrogen receptor beta (Homo sapiens) (UniProt Q92731); assay: qHTS assay to identify small molecule antagonists of the estrogen receptor beta (ER-beta) signaling pathway (AID 1259378; active = well fitted inhibition curve with a large enough effect in the signal ratio in the repeat runs, not every such curve was filed as active; the % refers to the signal ratio)
In short: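 Antagonist mode: compounds added to beta-lactamase reporter HEK293T ER-beta-UAS cells stimulated with E2 (1nM final), 16 hr at 37C. LiveBLAzer B/G FRET substrate, 2 hours room temperature, fluorescence read-out.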

[20] = molecular target: Androgen receptor (Homo sapiens) (UniProt P10275); assay: qHTS assay to identify small molecule antagonists of the androgen receptor (AR) signaling pathway using the MDA cell line in the presence of 0.5 nM R1881 (AID 1259243); note: nearly all actives have a fitted effect of over 50% in size
Sequence of Androgen receptor (Homo sapiens) (P10275 whole entry, looked up): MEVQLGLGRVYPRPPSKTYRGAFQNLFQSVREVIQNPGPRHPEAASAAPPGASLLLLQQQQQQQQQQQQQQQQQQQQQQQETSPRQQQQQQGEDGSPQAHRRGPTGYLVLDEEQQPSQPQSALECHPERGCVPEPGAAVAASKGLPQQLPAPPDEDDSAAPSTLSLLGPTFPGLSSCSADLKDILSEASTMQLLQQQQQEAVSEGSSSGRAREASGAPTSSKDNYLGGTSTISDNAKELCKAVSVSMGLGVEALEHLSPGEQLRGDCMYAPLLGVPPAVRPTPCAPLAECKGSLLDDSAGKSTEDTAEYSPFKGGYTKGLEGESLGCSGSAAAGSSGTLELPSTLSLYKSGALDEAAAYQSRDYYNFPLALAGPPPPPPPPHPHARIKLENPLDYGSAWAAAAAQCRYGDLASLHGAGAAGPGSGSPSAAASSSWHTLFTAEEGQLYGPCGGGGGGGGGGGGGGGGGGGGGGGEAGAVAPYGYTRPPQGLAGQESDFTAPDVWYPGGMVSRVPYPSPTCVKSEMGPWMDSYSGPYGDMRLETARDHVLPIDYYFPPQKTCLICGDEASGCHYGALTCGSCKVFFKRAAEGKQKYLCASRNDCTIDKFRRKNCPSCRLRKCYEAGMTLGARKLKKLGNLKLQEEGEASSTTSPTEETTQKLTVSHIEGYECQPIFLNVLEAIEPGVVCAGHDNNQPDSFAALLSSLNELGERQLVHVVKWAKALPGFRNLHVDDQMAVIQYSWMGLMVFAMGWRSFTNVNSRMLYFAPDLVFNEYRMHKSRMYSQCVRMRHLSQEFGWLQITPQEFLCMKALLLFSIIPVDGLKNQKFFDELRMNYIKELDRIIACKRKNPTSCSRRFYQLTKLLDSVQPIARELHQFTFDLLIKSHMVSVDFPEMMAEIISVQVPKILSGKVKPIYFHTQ
In short: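 MDA-kb2 human breast carcinoma cells carrying an MMTV-luciferase reporter (AR- and GR-responsive) were plated, rested 5 hr at 37C, dosed with compounds, then stimulated with 0.5 nM R1881 (final) for 16 hr; luminescence was read after ONE-Glo.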

Measured: Potency

NCC(O)c1ccc(O)cc1 (stereo not given)
not listed: [17] | [18] | [19] | [20]
inactive: all other assays above

Nc1ccc(Br)cc1
43.2 µM (active) and inactive: [14]
not listed: [9] | [18] | [19] | [20]
inactive: all other assays above

CC(C)OC(=O)Nc1ccccc1
active: [10] 27.4 µM and 24.3 µM
not listed: [9] | [15] | [19] | [20]
inactive: all other assays above

C[C@]12CC[C@H]3[C@@H](CC[C@@]45O[C@@H]4C(O)=C(C#N)C[C@]35C)[C@@H]1CC[C@@H]2O
active: [14] 27.3 µM and 13.3 µM
not listed: [15] | [17] | [18] | [20]
inactive: all other assays above

ClCc1cccnc1
not listed: [9] | [15] | [19] | [20]
inactive: all other assays above

Clc1ccc(Cl)cc1
385 nM (active) and inactive: [14]
not listed: [20]
inactive: all other assays above

Cc1cccc([N+](=O)[O-])c1
not listed: [9] | [15] | [18] | [19] | [20]
inactive: all other assays above

CON(C)C(=O)Nc1ccc(Cl)c(Cl)c1
inactive and 43.6 µM (active): [2]
active: [10] 27.4 µM and 19.3 µM
not listed: [9] | [15] | [18] | [19] | [20]
inactive: all other assays above

O=S(=O)(c1ccc(Cl)cc1)c1cc(Cl)c(Cl)cc1Cl
not listed: [9] | [14] | [17] | [18] | [19] | [20]
inactive: all other assays above

Clc1ccccc1Cl
not listed: [17] | [18] | [19] | [20]
inactive: all other assays above

CCCCN(CC)C(=O)SCCC
not listed: [9] | [19]
inactive: all other assays above

Nc1ccc(Cc2ccc(N)cc2)cc1
not listed: [9] | [15] | [17] | [19] | [20]
inactive: all other assays above

CCOP(OCC)OCC
not listed: [9] | [15] | [18] | [19] | [20]
inactive: all other assays above

CN1C(=O)CN=C(c2ccccc2)c2cc(Cl)ccc21
active: [14] 4.39 µM
not listed: [15] | [17] | [19] | [20]
inactive: all other assays above

CN=C=S
active: [14] 2.19 µM
not listed: [9] | [15] | [19] | [20]
inactive: all other assays above

O=NN1CCCC1
20.2 µM (active) and inactive: [17]
inactive and 38.9 µM (active): [6]
not listed: [9] | [20]
inactive: all other assays above

O=Cc1cccc(Oc2ccccc2)c1
not listed: [9] | [20]
inactive: all other assays above

— PubChem BioAssay (Tox21)
